Screens from PubChem BioAssay.
MPTP block – inhibitors of mitochondrial permeability transition pore | isolated mouse mitochondria, Ca2+ swelling absorbance, 30 min | inhibition, % at 10 µM | 1.4% of 360,000 active | AID 602449;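 active = inhibition of 50% or more, scaled per plate between neutral and stimulator controls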;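 also: 0% = DMSO wells given calcium and 100% = 1 mM EGTA wells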
Beta cell apopt – beta cell apoptosis inhibition; INS-1E cytokine-induced death, ATP luminescence, 48 h; percent of positive-control rescue, neutral wells zero; protection from apoptosis, % (concentration not given with the values); 0.8% of 300,000 active;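 active = Every replicate reaches about 75%, or at least half do and their mean reaches it too, limit read from the data; inconclusive = At least half of replicates reach the limit but their mean does not; inactive = Under half of replicates reach the limit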;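 also: 0% = cytokine-treated negative control wells and 100% = positive control rescue; higher means more ATP so stronger rescue from cytokine killing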
Calb FLC – affects C. albicans growth with fluconazole. C. albicans CaCi-2 (fluconazole-resistant clinical isolate) + fluconazole, Alamar Blue growth, 48 h. growth inhibition, % (no concentration beside the values). 0.57% of 300,000 active;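 active = growth inhibition above about 58% in most replicates, limit read from the data, passing the limit was not always enough; inconclusive = exactly half the replicates above a set limit; inactive = most replicates below a set limit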;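 also: all wells also contain fluconazole at 8 µg/ml as a sub-toxic cotreatment; 0% = median of DMSO wells and 100% = median of geldanamycin control wells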
CSC inhib – cancer stem cell inhibition; AID 2717; 1.1% of 300,000 active; cancer stem cell-like cells viability, luminescence; inhibition, % at 7.5 µM; in the data active = inhibition above about 75%; inconclusive = no clear call, values can overlap the other calls; tested in HMLE shEcad cells
Mdm2 MdmX PPI – disrupts the human Mdm2-MdmX interaction | O15151+Q00987 | SaOS-2 split-luciferase Mdm2/MdmX complementation, luminescence | inhibition, % at 8 µM | 3% of 330,000 active | AID 485346;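 active = inhibition of at least 50% at 8 µM in the primary screen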
Target sequence (O15151 whole entry, looked up): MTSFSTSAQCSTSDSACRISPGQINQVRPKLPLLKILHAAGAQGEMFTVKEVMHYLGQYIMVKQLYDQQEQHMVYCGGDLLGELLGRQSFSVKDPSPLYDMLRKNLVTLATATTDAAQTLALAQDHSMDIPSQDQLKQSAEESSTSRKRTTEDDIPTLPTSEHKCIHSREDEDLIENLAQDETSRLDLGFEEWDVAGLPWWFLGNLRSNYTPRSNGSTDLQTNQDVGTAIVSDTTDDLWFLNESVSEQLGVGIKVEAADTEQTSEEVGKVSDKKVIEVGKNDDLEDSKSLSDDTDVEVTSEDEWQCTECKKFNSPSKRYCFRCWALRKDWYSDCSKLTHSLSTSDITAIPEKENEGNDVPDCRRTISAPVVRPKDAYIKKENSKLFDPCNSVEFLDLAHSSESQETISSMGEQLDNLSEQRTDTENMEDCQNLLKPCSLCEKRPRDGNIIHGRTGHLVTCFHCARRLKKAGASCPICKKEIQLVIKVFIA
Target sequence (Q00987 whole entry, looked up): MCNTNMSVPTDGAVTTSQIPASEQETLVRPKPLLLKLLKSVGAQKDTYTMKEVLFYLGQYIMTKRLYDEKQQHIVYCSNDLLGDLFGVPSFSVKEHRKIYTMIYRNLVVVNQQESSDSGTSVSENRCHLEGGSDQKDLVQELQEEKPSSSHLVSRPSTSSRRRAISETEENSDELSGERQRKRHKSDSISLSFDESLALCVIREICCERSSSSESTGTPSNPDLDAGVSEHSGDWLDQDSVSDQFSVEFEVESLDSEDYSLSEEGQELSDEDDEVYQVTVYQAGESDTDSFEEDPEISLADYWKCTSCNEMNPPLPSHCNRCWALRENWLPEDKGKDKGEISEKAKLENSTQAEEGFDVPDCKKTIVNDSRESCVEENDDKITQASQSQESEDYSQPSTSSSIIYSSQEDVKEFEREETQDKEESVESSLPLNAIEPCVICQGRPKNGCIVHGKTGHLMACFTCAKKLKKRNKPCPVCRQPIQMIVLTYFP
Active calls of the source: *; ? = inconclusive; · = not tested or not shown. The list is not random: actives were taken first. Their share in the collection is about 4.8%.

SMILES | MPTP block | Beta cell apopt | Calb FLC | CSC inhib | Mdm2 MdmX PPI
CC(C)c1nc(-c2ccccc2)c(-c2ccccc2)[nH]1 | -2 | 88* | -15 | -3 | 7
Cc1[nH]c2ccccc2c1C1=NNC(=Nc2ccc(F)cc2)SC1 | 1 | 10 | · | 35 | 24
CC(C)Nc1nc(NC(C)C)nc(SCCOC(=O)Nc2ccc(Cl)cc2Cl)n1 | 3 | 7 | -8 | 90* | 30
C[C@@H]1CN([C@@H](C)CO)S(=O)(=O)c2ccc(-c3ccc(C#N)cc3)cc2O[C@@H]1CN(C)Cc1ccccn1 | 0 | · | · | · | ·
CCOC(=O)c1c(NC(C)=O)sc2c1CCC(C=O)=C2Sc1ccccc1 | 2 | -2 | 19 | 89* | 24
CN(C(=O)COC(=O)/C=C/c1cccc([N+](=O)[O-])c1)C1CCS(=O)(=O)C1 (stereo unspecified) | -1 | -4 | 4 | 92* | 40
COC(=O)c1cnn(-c2ccc(Cl)cc2)c1/C=N/NC(N)=S | 3 | -5 | 0 | 2 | 25
O=C(NCc1cc(Cl)cc(Cl)c1)c1ccc2nc(COCCO)[nH]c2c1 | -1 | · | · | · | ·
CCOC(=O)COc1ccc(S(=O)(=O)N2CCN(c3ccccc3F)CC2)cc1 | -1 | -4 | 103* | 1 | 0
Oc1c(Br)cc(/C=N/n2c(-c3ccccc3)n[nH]c2=S)c(Br)c1O | · | 8 | -4 | 106* | ·
COCCCN=C1NN=C(c2cc(C)n(-c3ccccc3F)c2C)CS1 | 8 | 36 | -10 | 63 | 43
CC1(c2ccc(O)cc2)NC(=O)N(c2ccccc2)N1 (stereo unspecified) | 0 | -3 | -63 | 109* | 15
COc1ccc(Cn2c(=O)[nH]c3cc(C(=O)N4CCN(c5ccc(C(C)=O)cc5)CC4)ccc3c2=O)cc1 | 0 | 9 | 12 | -10 | 1
CCN(CC)c1ccc(C(=O)N/N=C/c2ccccc2OC(F)F)cc1 | 12 | 80* | ? | 0 | 41
Cc1ccc(C)c(CN2C(=O)c3ccccc3S(=O)(=O)c3ccc(C(=O)N4CCN(C)CC4)cc32)c1 | 0 | 4 | -12 | -10 | 15
CCOC(=O)Nc1ccc2nc(Sc3ccc(Cl)cc3)sc2c1 | 2 | 20 | 2 | 85* | 47
CC(=O)Nc1c(-c2ccccc2)nc2cc(C)ccn12 | 1 | 1 | -3 | -7 | 10
Cc1ccc(C(C)NC(=S)NC2CCCCC2)cc1C (stereo unspecified) | 1 | 18 | -38 | -18 | 7
O=[N+]([O-])c1ccc(N/N=C/c2cccc(O)c2O)cc1 | 7 | 25 | -27 | 96* | -24
O=C(N/N=C/c1ccncc1)c1ccc(COc2cccc3cccnc23)cc1 | -1 | -5 | -12 | 1 | 29
Cc1ccc(NNC(=O)c2ccno2)cc1C | 1 | 6 | 93* | 67 | 24
CCN(CC)CCNC(=O)c1cc2c(=O)n(CC)c3ccccc3c2s1 | 1 | 1 | -5 | -12 | 47
CCN1C(=O)c2cccc3c(NS(=O)(=O)c4ccc(NC(C)=O)cc4)ccc1c23 | 9 | -3 | 31 | -14 | 44
CC1CCCN(c2nc(NCc3ccco3)nc(N)c2[N+](=O)[O-])C1 (stereo unspecified) | 5 | -5 | -5 | · | -1
CCOC(=O)/C=C/C(=O)Nc1ccc(S(=O)(=O)Nc2nccs2)cc1 | -2 | -5 | · | 3 | -3
SMILES | MPTP block | Beta cell apopt | Calb FLC | CSC inhib | Mdm2 MdmX PPI
COc1ccc(S(=O)(=O)N[C@H]2CC[C@H](CCNC(=O)c3ccccc3F)O[C@@H]2CO)cc1 | 1 | · | · | · | ·
COc1ccc(OC)c(S(=O)(=O)Nc2ccc(O)c3ccccc23)c1 | -1 | 103* | -6 | 20 | 20
Cn1c(CSc2nc3ccccc3n2C)nc2ccccc21 | 1 | 6 | 26 | · | 15
CCN(CC)c1ccc2cc(S(=O)(=O)c3ccc(C)cc3)c(=O)oc2c1 | 20 | 9 | 101* | 99* | 19
CCC1(c2ccc(Cl)cc2)NC(=S)N(c2ccccc2)N1 (stereo unspecified) | 3 | -4 | 117* | -4 | -49
Nc1nc(=S)c2[nH]cnc2[nH]1 | 1 | · | · | 91* | 45
COc1ccccc1CCNC(=O)CCSc1nc(-c2ccco2)cc(C(F)(F)F)n1 | 2 | 6 | 6 | 21 | 23
CCOC(=O)N1CCN(S(=O)(=O)c2ccc(C(=O)NNc3nc4ccc(Cl)cc4s3)cc2)CC1 | 0 | 82* | -4 | 104* | 34
CCCC(O)(CCC)C(=O)NNc1ccc(C)cc1 | 2 | 7 | 111* | 23 | -4
COCCNC(=O)C1CCCN(C(=O)COc2ccc(Cl)cc2Cl)CC1 (stereo unspecified) | -1 | · | · | · | ·
N#Cc1c(N)nc2c(c1-c1cccc(O)c1)CCCCCC2 | 1 | -3 | 15 | 82* | 35
CN1CCN(C(c2ccccn2)c2cc(Cl)c3cccnc3c2O)CC1 (stereo unspecified) | -4 | 15 | 101* | 62 | 49
O=C/C=C/c1c(-c2ccccc2)cc2oc3ccccc3cc1-2 | 2 | 1 | 9 | 98* | -3
CCCNC(=O)c1cc(C2CCCN(C(=O)C3CC3)C2)on1 (stereo unspecified) | 0 | · | · | · | ·
O=c1c2cc(Br)ccc2nc(-c2ccc([N+](=O)[O-])cc2)n1O | -5 | -2 | 110* | -2 | 44
CCNC(=O)N1CCN(CCCC(c2ccc(F)cc2)c2ccc(F)cc2)CC1 | 25 | -4 | · | -7 | 16
Fc1ccc(CO/N=C2\CCCc3nonc32)cc1 | -1 | -5 | -1 | 5 | -1
C[C@@H]1CCC(=O)N(CC[C@H](Sc2ccc(Br)cc2)c2ccccc2)CC1 | -2 | 11 | · | 97* | 21
CCn1c(=O)c(C(=O)NCc2cccnc2)c(O)c2ccccc21 | 0 | -3 | 94* | -10 | 47
COc1ccc(C/C(O)=C(\C#N)c2nc3ccccc3s2)cc1 | 38 | · | 94* | · | 25
O=C(NNC(=S)NC(=O)c1ccccc1[N+](=O)[O-])c1ccccc1[N+](=O)[O-] | 0 | · | 4 | · | 19
C(=C\c1ccccc1)/CN1CCN(C(c2cccc3ccccc23)c2nnnn2C2CCCC2)CC1 (stereo unspecified) | 2 | · | · | · | ·
Cc1ccccc1CSc1ccc(-c2ccc3c(c2)OCO3)nn1 | 1 | -4 | -34 | 87* | -138
CC(C(=O)Nc1ccc(O)cc1C(=O)O)N1C(=O)/C(=C\c2cccs2)SC1=S (stereo unspecified) | -1 | 0 | -3 | 1 | -27
O=C(NC(=S)Nc1cccc2[nH]ncc12)c1ccccc1 | -5 | -14 | -9 | -7 | 17
C/C(=N\Nc1nc(C)cc(-c2ccccc2)n1)c1ccc(O)cc1 | 1 | 83* | -2 | -8 | 26
Cc1cccc(/C=C(\c2nc3ccccc3[nH]2)S(=O)(=O)c2ccccc2)c1 | 1 | · | 36 | · | ·
N#CC1=C(SCC(=O)NC2CC2)NC(=O)C(C#N)C12CCCCC2 (stereo unspecified) | 0 | -5 | -10 | -3 | -18
COc1cnc(-c2ccccn2)nc1Sc1cccc(Cl)c1 | 0 | 40 | 91* | 0 | 39
Oc1ccc(Cl)cc1C1=NNC(c2cc(Br)cc3c2OCOC3)C1 (stereo unspecified) | 3 | 15 | 70* | 0 | 28
